Results on 7 compounds are retold here after PubChem BioAssay (NCATS).

Where “and” joins values, the source holds several entries; their conditions need not be identical. Equal entries are not always repeated. Records with an inconclusive call do not appear. Calls of active or inactive are those of the source. Unless noted, the call rests on the fitted dose curve; in most records, active means well fitted curve in the direction sought with a large enough effect; inconclusive means small, poorly fitted or top-dose-only effect, or another doubt; inactive means no such curve, though single readings can be large; an effect the other way counts as inactive or inconclusive.

Assay [1] addresses Cytochrome P450 3A4 (Homo sapiens) (UniProt P08684). The assay is described as follows: qHTS Assay for Activators of Cytochrome P450 3A4 (AID 885). Further: nearly all actives have a fitted effect of over 65% in size. The note with it: recombinant CYP3A4, Luciferin-PPXE luminescence, 60 min; series mostly up to 57.1 µM. In short, it runs like this:
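Activators are scored by enhanced luminescence from CYP3A4 conversion of luciferin-PPXE (25uM, equal to KM) to luciferin, after 60 min at RT with an NADPH-regenerating system.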
Background: qHTS replaces the single test concentration by a dilution series.

Assay [2] can be described thus: qHTS Assay for Lipid Storage Modulators (AID 1519; calls by dose curve; on activity change, negative = inhibition: on the % scale 0 is the no-effect control and ±100 the full control effect). Particulars: Drosophila S3 cells, BODIPY lipid droplet/cell ratio, laser cytometry, cells loaded with oleic acid. The gist of the method:
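Cells seeded at 5,000 per well were treated with compounds over a concentration series and loaded with oleic acid (400 uM, as added). Lipid droplet fluorescence (488 nm excitation, 500-530 nm channel) was read by laser-scanning cytometry and normalized to 20 uM Triacsin C.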

Assay [3] deals with Ubiquitin carboxyl-terminal hydrolase 1 (Homo sapiens) (UniProt O94782). The assay is described as follows: Inhibitors of USP1/UAF1: Pilot qHTS (AID 504865).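 Further: rhodamine fluorescence freed from ubiquitin-rhodamine substrate followed over time; top concentration of the series differs between compounds; on the % scale 0 is the no-effect control and ±100 the full control effect; nearly all actives have a fitted effect of over 35% in size.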 The note with it: purified USP1/UAF1, Ub-rhodamine cleavage fluorescence; series mostly up to 114 µM. In short, it runs like this:
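Kinetic fluorescence assay: 1nM USP1/UAF1, 15 min compound preincubation, then 150nM Ub-Rho; 480/540 nm.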

Assay [4] in a line: Confirmation and Secondary Assay for Modulators of Hemoglobin Beta Chain Splicing at IVS2 654 locus (AID 910).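 Further: per-well total GFP intensity by laser scanning cytometry after 2-day treatment; % of control where 0% means no effect.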 Particulars: HeLa EGFP-654 splicing reporter, GFP fluorescence, 48 h; series mostly up to 46.1 µM. In short, it runs like this: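 HeLa cells stably carrying EGFP interrupted by mutant beta-globin IVS2-654 intron (CMV-driven) were treated with compound for 2 days at 37C; corrected splicing was scored as total peak GFP intensity per well (488 nm excitation, 500-520 nm emission).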

Assay [5] in a line: Confirmation and Secondary Assay for Modulators of Hemoglobin Beta Chain Splicing at IVS2 705 locus (AID 930). Further: % of control where 0% means no effect. The note with it: HeLa EGFP-705 splicing reporter, GFP fluorescence, 48 h; series mostly up to 46.1 µM. The gist of the method: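 HeLa cells stably carrying EGFP interrupted by mutant beta-globin IVS2-705 intron (CMV-driven) were seeded at 500 cells/well, treated next day with compound for 2 days at 37C; corrected splicing restores EGFP, read as total peak GFP intensity per well.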

Assay [6] addresses Peroxisome proliferator-activated receptor alpha (Homo sapiens) (UniProt Q07869). The assay is described as follows: qHTS assay for small molecule agonists of the peroxisome proliferator-activated receptor alpha (PPARalpha) signaling pathway (AID 651778). Further: % of control where 0% means no effect. The note with it: PathHunter PPARalpha complementation, chemiluminescence, 6 h; stronger effect = higher value. In short, it runs like this: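 Cells plated at 2,000/well and held overnight at 37 C, 5% CO2, then compound added by pin tool for 6 hr; after PathHunter detection reagent and 60 min at room temperature, chemiluminescence from enzyme complementation was read.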

Assay [7] is described as follows: qHTS assay for cell viability of HEK293 cells (AID 743288). Further: on the % scale 0 is the no-effect control and ±100 the full control effect; nearly all actives have a fitted effect of over 50% in size. Particulars: ATP luminescence (CellTiter-Glo), 18 h; max response: stronger effect = lower value. The gist of the method:
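Quantitative high-throughput screen: compounds were pinned onto parental HEK293 cells (2,000 per well) after a minimum 5 h settling at 37 C, incubated 18 h at 37 C, and intracellular ATP measured by luciferase luminescence.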

In assay [8] the target is Cytochrome P450 1A2 (Homo sapiens) (UniProt P05177). The assay can be described thus: p450-cyp1a2 (AID 410; calls by dose curve;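 further: -100% = full effect of reference inhibitor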). Particulars: recombinant CYP1A2, luciferin-ME demethylation, luminescence; series mostly up to 25.6 µM. The gist of the method:
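Read-out is luminescence from luciferin produced by CYP1A2 demethylation of Luciferin-ME (100uM, at Km). Detection reagent stopped the 60 min NADPH-dependent reaction; signals were normalized to 57 uM furafylline.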

Assay [9] concerns the target Glucocorticoid receptor (Homo sapiens) (UniProt P04150). The assay is described as follows: GR-GFP Redistribution (AID 450;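 active means compounds whose dose series gives a full or clear partial fitted curve of increased nuclear translocation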; further: potency means the concentration at half of the fitted maximal effect). Particulars: U2OS GR-GFP nuclear translocation, laser cytometry, 2 h.
Assay [10] has as its target Mitogen-activated protein kinase 10 (Mus musculus) (UniProt Q61831). The assay can be described thus: JNK3 AlphaScreen Assay (AID 530; active means well fitted curve in either direction with a large enough effect, not every such curve was filed as active;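 further: kinase came from lysate of stimulated human HepG2 cells; on the % scale 0 is the no-effect control and ±100 the full control effect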). Particulars: JNK3 lysate, c-Jun phosphorylation; series mostly up to 57.1 µM. In short, it runs like this: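 Biotinylated GST-cJun(1-79) served as substrate for JNK3 in HepG2 lysates stimulated with IL-1beta and TNF-alpha. ATP was 10 uM final, pH 7.6. Ser73 phosphorylation was quantified by AlphaScreen (680 nm excitation).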
A general note: Alpha assays give light when donor and acceptor beads are brought close together.

The mark [11] stands for this setting: measured here: cell count channel max response.
The mark [12] stands for this setting: measured here: lipid channel max response.

Ubiquitin carboxyl-terminal hydrolase 1 (Homo sapiens), sequence (O94782 whole entry, looked up): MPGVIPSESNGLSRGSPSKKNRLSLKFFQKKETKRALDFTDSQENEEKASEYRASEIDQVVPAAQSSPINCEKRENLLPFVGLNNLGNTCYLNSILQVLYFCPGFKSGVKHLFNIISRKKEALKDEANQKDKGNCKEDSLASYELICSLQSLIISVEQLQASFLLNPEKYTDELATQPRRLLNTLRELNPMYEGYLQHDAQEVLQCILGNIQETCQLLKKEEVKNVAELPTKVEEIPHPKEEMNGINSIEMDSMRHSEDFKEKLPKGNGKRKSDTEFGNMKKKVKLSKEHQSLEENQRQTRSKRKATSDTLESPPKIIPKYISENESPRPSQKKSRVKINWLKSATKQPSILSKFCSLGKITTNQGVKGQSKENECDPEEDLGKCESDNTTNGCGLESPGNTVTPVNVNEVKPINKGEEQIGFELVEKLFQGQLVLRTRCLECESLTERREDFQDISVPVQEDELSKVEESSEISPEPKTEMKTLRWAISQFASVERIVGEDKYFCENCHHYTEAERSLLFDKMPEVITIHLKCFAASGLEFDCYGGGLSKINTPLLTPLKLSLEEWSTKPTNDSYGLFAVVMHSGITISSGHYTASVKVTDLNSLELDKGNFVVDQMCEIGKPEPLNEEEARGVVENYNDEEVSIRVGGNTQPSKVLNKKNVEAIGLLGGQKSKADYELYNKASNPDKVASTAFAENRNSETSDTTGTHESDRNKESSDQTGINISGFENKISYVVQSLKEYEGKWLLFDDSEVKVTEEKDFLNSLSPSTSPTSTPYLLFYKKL
Cytochrome P450 3A4 (Homo sapiens), sequence (P08684 whole entry, looked up): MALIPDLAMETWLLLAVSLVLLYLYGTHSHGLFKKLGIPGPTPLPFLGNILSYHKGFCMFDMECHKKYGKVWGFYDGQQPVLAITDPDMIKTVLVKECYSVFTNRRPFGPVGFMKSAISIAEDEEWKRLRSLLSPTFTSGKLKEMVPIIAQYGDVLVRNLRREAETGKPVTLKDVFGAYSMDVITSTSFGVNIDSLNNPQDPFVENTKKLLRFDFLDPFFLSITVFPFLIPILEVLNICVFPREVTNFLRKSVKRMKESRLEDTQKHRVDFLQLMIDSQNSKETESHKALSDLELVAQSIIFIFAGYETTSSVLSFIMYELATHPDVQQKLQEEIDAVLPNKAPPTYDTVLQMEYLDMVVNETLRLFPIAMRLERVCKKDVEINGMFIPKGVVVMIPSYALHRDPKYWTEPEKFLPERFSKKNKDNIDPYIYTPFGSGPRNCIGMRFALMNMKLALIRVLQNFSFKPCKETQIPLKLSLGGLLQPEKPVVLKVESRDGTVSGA
Peroxisome proliferator-activated receptor alpha (Homo sapiens), sequence (Q07869 whole entry, looked up): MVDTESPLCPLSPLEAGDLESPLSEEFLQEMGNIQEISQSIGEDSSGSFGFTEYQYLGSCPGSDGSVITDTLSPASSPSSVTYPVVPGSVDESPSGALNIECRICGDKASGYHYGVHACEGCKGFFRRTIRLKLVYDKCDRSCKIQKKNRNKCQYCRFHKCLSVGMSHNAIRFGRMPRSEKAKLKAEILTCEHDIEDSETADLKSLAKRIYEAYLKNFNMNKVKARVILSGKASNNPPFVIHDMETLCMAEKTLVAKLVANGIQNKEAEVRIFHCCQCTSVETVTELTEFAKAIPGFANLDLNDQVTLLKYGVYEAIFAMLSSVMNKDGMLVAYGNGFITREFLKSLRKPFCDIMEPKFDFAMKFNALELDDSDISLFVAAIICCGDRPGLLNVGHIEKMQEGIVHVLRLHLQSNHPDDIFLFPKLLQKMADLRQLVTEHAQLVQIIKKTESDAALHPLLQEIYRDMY
Cytochrome P450 1A2 (Homo sapiens), sequence (P05177 whole entry, looked up): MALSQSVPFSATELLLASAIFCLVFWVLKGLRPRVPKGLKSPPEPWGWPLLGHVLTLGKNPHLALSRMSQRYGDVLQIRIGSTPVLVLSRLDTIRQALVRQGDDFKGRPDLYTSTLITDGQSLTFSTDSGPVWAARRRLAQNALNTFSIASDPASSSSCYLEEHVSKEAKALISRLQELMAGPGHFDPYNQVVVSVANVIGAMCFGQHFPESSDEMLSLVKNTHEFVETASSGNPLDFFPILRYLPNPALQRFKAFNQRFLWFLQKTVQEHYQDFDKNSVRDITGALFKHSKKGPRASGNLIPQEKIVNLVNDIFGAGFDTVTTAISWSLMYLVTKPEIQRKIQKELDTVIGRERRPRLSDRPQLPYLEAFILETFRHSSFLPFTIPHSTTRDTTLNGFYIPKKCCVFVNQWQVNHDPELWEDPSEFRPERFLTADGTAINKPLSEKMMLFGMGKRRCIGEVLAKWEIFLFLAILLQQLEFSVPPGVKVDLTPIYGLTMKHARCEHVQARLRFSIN
Glucocorticoid receptor (Homo sapiens), sequence (P04150 whole entry, looked up): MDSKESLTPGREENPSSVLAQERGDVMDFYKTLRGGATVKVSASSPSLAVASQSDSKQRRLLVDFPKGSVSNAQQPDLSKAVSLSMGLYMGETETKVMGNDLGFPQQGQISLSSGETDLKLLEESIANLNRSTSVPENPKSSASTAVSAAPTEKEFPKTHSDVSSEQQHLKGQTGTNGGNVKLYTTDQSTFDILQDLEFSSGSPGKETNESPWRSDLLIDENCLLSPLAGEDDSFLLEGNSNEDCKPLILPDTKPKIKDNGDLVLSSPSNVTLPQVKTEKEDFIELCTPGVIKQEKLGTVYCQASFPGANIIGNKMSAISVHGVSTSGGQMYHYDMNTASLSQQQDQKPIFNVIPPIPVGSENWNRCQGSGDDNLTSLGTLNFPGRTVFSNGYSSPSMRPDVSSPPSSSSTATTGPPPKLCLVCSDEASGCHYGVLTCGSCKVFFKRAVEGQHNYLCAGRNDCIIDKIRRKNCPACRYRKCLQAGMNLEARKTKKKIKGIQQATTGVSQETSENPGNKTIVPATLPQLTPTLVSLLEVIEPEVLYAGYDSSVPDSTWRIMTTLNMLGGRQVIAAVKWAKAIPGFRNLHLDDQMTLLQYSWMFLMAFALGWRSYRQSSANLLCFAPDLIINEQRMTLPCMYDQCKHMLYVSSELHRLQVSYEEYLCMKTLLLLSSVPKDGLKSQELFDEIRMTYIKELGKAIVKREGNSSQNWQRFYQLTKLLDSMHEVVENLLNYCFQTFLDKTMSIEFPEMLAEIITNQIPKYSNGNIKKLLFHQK

For `C=C[C@H]1CN2CC[C@H]1C[C@H]2c1[nH]c2ccccc2c1CCO`, the Potency entry in assay [1] and in assay [3] was “inactive” throughout. Moreover, in assay [2] (at 57.5 µM (top of the series)), the activity change, negative = inhibition was 2.01% (inactive). Moreover, the max response is -5.69% in assay [2] (setting [11]) and -2.67% in [2] (setting [12]).

For the compound `C[C@]12CCC3C(CC[C@H]4C[C@@H](O)CC[C@]34C)[C@@H]1CCC2=O` (stereo partly drawn), the Potency entry in assay [1] and in assay [3] was “inactive” in each case. In assay [2] (at 57.5 µM (top of the series)), the activity change, negative = inhibition is 0.0615% (inactive). Besides, the max response in assay [2] (setting [11]) was -8.24%; in assay [2] (setting [12]), -8.16%.

On to `COc1cc2c(c(OC)c1OC)-c1ccc(OC)c(=O)cc1[C@H](NC(C)=O)CC2`, for which the activity change, negative = inhibition in [2] (at 25.7 µM (top of the series)) is -7.92% (inactive). Further, the values for the max response in assay [2] (setting [11]) and in assay [2] (setting [12]) were -13.6% and -22.5%, respectively. The Potency entry in assay [3] is “inactive”.

In the case of `CCN1C[C@@]2(COC(=O)c3ccccc3N3C(=O)CC(C)C3=O)CC[C@H](OC)[C@]34C5C[C@@H]6[C@@H](OC)C[C@@](O)(C5[C@H]6OC)[C@@](O)(C13)[C@@H](OC)C24` (stereo partly drawn), the Potency entry in [1] and in [3] was “inactive” throughout. Moreover, the activity change, negative = inhibition in [2] (at 57.5 µM (top of the series)) was 4.09% (inactive). In addition, the max response in assay [2] (setting [11]) was 6.93%; in [2] (setting [12]) it was 19.9%.

Take `CNC(=O)Oc1ccc2c(c1)[C@@]1(C)CCN(C)C1N2C` (stereo partly drawn): the activity change, negative = inhibition in [2] (at 57.5 µM (top of the series)) was 4.58% (inactive). In addition, the max response in [2] (setting [11]) came to 3.75%; in assay [2] (setting [12]), 14.3%. In assay [3], the Potency result was “inactive”.

Regarding `CNC(=O)CSP(=S)(OC)OC`, the Potency result in assay [4], in assay [5] and in [3] was “inactive” throughout. Further, in [2] (at 57.5 µM (top of the series)), the activity change, negative = inhibition is 4.16% (inactive). Also, the max response in assay [2] (setting [11]) is 5.57%; in assay [2] (setting [12]) it was 8.94%; in assay [6] it was -2.63% (inactive) and -0.399% (inactive); in [7], -6.64% (inactive) and -7.96% (inactive).

On to `CC(=O)O[C@H]1C[C@@H](O[C@@H]2[C@H](C)O[C@H](O[C@@H]3[C@H](C)O[C@H](O[C@@H]4CC[C@@]5(C)[C@@H](CC[C@]6(C)[C@]5(C)C[C@H](O)[C@]5(C)[C@@H](C7=CC(=O)OC7)CC[C@@]56O)C4)C[C@@H]3O)C[C@@H]2O)O[C@@H](C)[C@H]1O[C@H]1O[C@@H](CO)[C@@H](O)[C@@H](O)[C@@H]1O`, for which the Potency entry in assay [8] and in assay [3] was “inactive” in each case. In [9], the Potency is > 20.6 µM (inactive). The compound was classed as inactive in assay [10]. In addition, the activity change, negative = inhibition in assay [2] (at 25.7 µM (top of the series)) was -1.77% (inactive). Besides, the max response in assay [2] (setting [11]) was -6.91%; in assay [2] (setting [12]), -8.38%.
